The list is not random: actives were taken first. Their share in the collection is about 3.6%.
Autofluor counter – compound fluorescence in toxin protease inhibitor counterscreen; fluorescence intensity (concentration not given with the values); compound autofluorescence counterscreen, microsphere flow cytometry; hits give high values; 360,000 tested, 3.1% active; in the data active = fluorescence intensity above about 16000; inconclusive = no clear call, values can overlap the other calls
SARS 3CLpro inh – SARS-CoV 3CLpro protease inhibitors, primary screen, biochemical, quenched FRET | Replicase polyprotein 1ab (Severe acute respiratory syndrome coronavirus), P0C6X7 | recombinant SARS-CoV 3CLpro, quenched FRET peptide cleavage | inhibition, % at 6 µM | 290,000 tested, 0.14% active | AID 1706, 2009; in the data active = inhibition above about 12%
BoNT-F LC inh – BoNT/F light chain protease inhibitors, primary screen, biochemical, flow cytometry, MLPCN library; inhibition, % at 10 µM; Multiplex microsphere protease cleavage assay; 360,000 tested, 0.22% active; AID 588497, 2011; Botulinum neurotoxin type F light chain protease (Clostridium botulinum); in the data active = inhibition above about 35%, passing the limit was not always enough; inconclusive = no clear call, values can overlap the other calls; also: plate controls were buffer without enzyme for full effect and enzyme alone for no effect
BoNT A protease – BoNT/A light chain protease inhibitors, primary screen, biochemical, flow cytometry, MLPCN library. multiplex microsphere protease substrate cleavage. inhibition, % at 10 µM. 360,000 tested, 0.17% active; also: plate controls were buffer without enzyme for full effect and enzyme alone for no effect
Anthrax LF inh2 – Bacillus anthracis LF protease inhibitors, primary screen, biochemical, multiplex microsphere, MLPCN library. inhibition, % at 10 µM. multiplex microsphere protease cleavage assay. 360,000 tested, 0.12% active; also: plate controls were buffer without enzyme for full effect and enzyme alone for no effect
Target sequence (P15917 whole entry, looked up): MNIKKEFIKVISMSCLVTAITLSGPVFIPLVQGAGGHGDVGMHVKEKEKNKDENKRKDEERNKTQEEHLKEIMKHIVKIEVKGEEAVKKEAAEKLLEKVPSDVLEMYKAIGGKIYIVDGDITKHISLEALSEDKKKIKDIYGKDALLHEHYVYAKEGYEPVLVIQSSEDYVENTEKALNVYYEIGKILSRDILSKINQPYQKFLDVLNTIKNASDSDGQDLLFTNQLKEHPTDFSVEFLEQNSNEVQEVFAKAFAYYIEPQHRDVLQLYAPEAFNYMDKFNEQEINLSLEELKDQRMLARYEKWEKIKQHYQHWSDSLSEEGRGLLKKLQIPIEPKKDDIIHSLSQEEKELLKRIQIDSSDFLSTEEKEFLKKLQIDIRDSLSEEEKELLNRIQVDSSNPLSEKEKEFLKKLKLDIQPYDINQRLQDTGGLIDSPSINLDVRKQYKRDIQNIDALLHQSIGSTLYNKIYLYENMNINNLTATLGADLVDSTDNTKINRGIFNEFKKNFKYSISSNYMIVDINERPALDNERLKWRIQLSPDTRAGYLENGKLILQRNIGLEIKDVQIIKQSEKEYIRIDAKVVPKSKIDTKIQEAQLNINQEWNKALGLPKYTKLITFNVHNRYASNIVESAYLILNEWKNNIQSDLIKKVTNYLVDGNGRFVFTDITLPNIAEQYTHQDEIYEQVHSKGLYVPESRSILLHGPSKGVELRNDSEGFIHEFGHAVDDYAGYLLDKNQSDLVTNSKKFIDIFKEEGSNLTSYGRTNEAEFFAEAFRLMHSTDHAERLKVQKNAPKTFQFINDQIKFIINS
BJeLR lethal – MLPCN primary cell-based screen for lethality selective to Ras in HRASV12 cells; 300,000 tested, 0.17% active; inhibition, % (test concentration not listed); BJeLR (HRASV12) viability, CellTiter-Glo ATP luminescence, 48 h; in the data active = inhibition above about 50%; inconclusive = no clear call, values can overlap the other calls
The depositor's hits bear a star. Rule as the data show it, unless noted: active = inhibition above about 30%; inconclusive = no clear call, values can overlap the other calls; inactive = below that.

For NC(=O)C1CCN(C(=O)c2ccc(NS(=O)(=O)c3ccc(F)c(F)c3)cc2)CC1 the results were Autofluor counter 3955, BoNT-F LC inh 7, BoNT A protease 0 and Anthrax LF inh2 -7.
O=C1c2oc3ccccc3c(=O)c2C(c2cccc(Br)c2)N1Cc1ccco1 (configuration not stated) was read as Autofluor counter 20275*, SARS 3CLpro inh -4, BoNT-F LC inh 0, BoNT A protease -1, Anthrax LF inh2 -1 and BJeLR lethal -10.
`O=C(c1ccccc1)N1CCN(C(=O)C2CC2)CC1` gave Autofluor counter 5927, SARS 3CLpro inh 2, BoNT-F LC inh 2, BoNT A protease -1, Anthrax LF inh2 -1 and BJeLR lethal -16.
Screening O=C(O)CSc1nnc(C2COc3ccccc3O2)n1-c1ccccc1 (configuration not stated) returned Autofluor counter 19815*, SARS 3CLpro inh 2, BoNT-F LC inh 3, BoNT A protease 1, Anthrax LF inh2 -2 and BJeLR lethal -7.
N#Cc1nc(COc2ccccc2Cl)oc1NCc1ccc(F)cc1 was read as Autofluor counter 22901*, SARS 3CLpro inh 1, BoNT-F LC inh -8, BoNT A protease -6, Anthrax LF inh2 -6 and BJeLR lethal 2.
`O=C(COc1ccc(F)cc1)Nc1ccc(-n2cnnn2)cc1` gave Autofluor counter 20385*, SARS 3CLpro inh 0, BoNT-F LC inh 1, BoNT A protease inconclusive, Anthrax LF inh2 1 and BJeLR lethal -1.
Screening O=S(=O)(c1ccc2ccccc2c1)N1CCC(c2nc(-c3ccncc3)no2)CC1 returned Autofluor counter 8832, SARS 3CLpro inh -2, BoNT-F LC inh 2, BoNT A protease 0, Anthrax LF inh2 -2 and BJeLR lethal -7.
`C=CCN(C(=O)CSc1nc2ccsc2c(=O)n1Cc1ccc(C(=O)O)cc1)c1ccccc1` gave Autofluor counter 3861, BoNT-F LC inh -1, BoNT A protease 0 and Anthrax LF inh2 -2.
Cc1cc2c(C)cc(=O)oc2c2c1NCCC2 was read as Autofluor counter 25354*, SARS 3CLpro inh 2, BoNT-F LC inh -7, BoNT A protease -6, Anthrax LF inh2 -2 and BJeLR lethal -8.
For COCCNC(=O)CSc1nnc(CCCN2C(=O)c3cccc4cccc(c34)C2=O)n1-c1ccccc1 the results were Autofluor counter 2651, SARS 3CLpro inh -1, BoNT-F LC inh -2, BoNT A protease 1, Anthrax LF inh2 2 and BJeLR lethal -11.
For COc1cccc(C(=O)N/N=C(/c2ccccc2)c2ccccn2)c1 the results were Autofluor counter 3193, SARS 3CLpro inh -5, BoNT-F LC inh -6, BoNT A protease 0, Anthrax LF inh2 2 and BJeLR lethal 88*.
For O=C(CN(CCc1ccccc1)C(=O)CN1C(=O)COc2ccccc21)NCc1ccco1 the results were Autofluor counter 23028*, SARS 3CLpro inh 1, BoNT-F LC inh 2, BoNT A protease 1, Anthrax LF inh2 0 and BJeLR lethal 1.
`Cc1cccc(/C(N)=N/OC(=O)Cc2cccs2)c1` gave Autofluor counter 19950*, SARS 3CLpro inh 3, BoNT-F LC inh 4, BoNT A protease 2, Anthrax LF inh2 -2 and BJeLR lethal 1.
Screening O=S(=O)(c1ccc2c(c1)OCCO2)N1CCC(c2nc3ccccc3[nH]2)CC1 returned Autofluor counter 22441*, SARS 3CLpro inh -2, BoNT-F LC inh 3, BoNT A protease 3, Anthrax LF inh2 0 and BJeLR lethal 3.
`CCCCOc1ccc(/C(O)=C(\C#N)c2nc3ccccc3[nH]2)cc1` gave Autofluor counter 3997, SARS 3CLpro inh -1, BoNT-F LC inh 42*, BoNT A protease -1, Anthrax LF inh2 17 and BJeLR lethal 5.
Screening Cc1cc(=O)oc2cc3c(cc12)CCCN3 returned Autofluor counter 3637, SARS 3CLpro inh -1, BoNT-F LC inh 1, BoNT A protease 0, Anthrax LF inh2 8 and BJeLR lethal -11.

Source: PubChem
